# Results: the supplement of paper PMC8728848
# Shown is part of a subset that was picked to be rich in the strongest signals.
# B1: Si Bti9 1b-HA (Solanum lycopersicum) (protein)
# chain: MFESRPRSVLSLGVFVILVYLSSVPLPVNSQCNRGCDLALASFYVWRGSNLTLISEMFSTSIADIVSYNNRDNIPNQDSVIAGTRINIPFRCDCLNDGEVLGHAFPYRVKSGDTYDLVARNYSDLTTAQWMMKFNSYPENNIPNTVNLSVVVNCSCGNSDVSKDFGLFVTYPVRAEDNLTSVASAANVSEDIIRRYNPAAVSILDIGQGIIYIPGRDRNGNFPPLPTSTDGLSGGAKAPLFFNPAFLYKVVELKLAGRSRTSGYPYDVPDYAGYPYDVPDYALEVLFQ
# Experiments:
# Experiment in all cases: glycan array binding signal (z-score within array); higher = stronger binding
# Conditions in all cases: glycan notation: IUPAC condensed, linker removed
# Fuc(a1-2)Gal = target: Fuc(a1-2)Gal
# Outline: (§1)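 Glycan array data were curated from 3228 arrays in the Consortium for Functional Glycomics database and kept only where the protein sequence was available. Glycan names were converted to IUPAC-condensed notation, and columns mapping to the same glycan were averaged. The binding signal is a within-array Z-score, averaged across arrays of the same protein sequence at different concentrations or buffers and across linkers. Negative Z-scores can be read as non-binding.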
# [1] = target: Fuc(a1-2)Gal(b1-3)GalNAc(a1-3)[Fuc(a1-2)]Gal(b1-4)GlcNAc
# Outline: as §1
# [2] = target: Fuc(a1-2)Gal(b1-4)GlcNAc6S
# Outline: as §1
# [3] = target: Fuc(a1-2)Gal3S(b1-4)GlcNAc
# Outline: as §1
# Fuc(a1-2)Gal6S(b1-4)Glc = target: Fuc(a1-2)Gal6S(b1-4)Glc
# Outline: as §1
# [4] = target: Fuc(a1-2)[Gal(a1-3)]Gal(b1-3)GlcNAc(b1-2)Man(a1-3)[Fuc(a1-2)[Gal(a1-3)]Gal(b1-3)GlcNAc(b1-2)Man(a1-6)]Man(b1-4)GlcNAc(b1-4)[Fuc(a1-6)]GlcNAc
# Outline: as §1
# [5] = target: Fuc(a1-2)[GalNAc(a1-3)]Gal
# Outline: as §1
# [6] = target: Fuc(a1-2)[GalNAc(a1-3)]Gal(b1-3)GlcNAc
# Outline: as §1
# [7] = target: Fuc(a1-2)[GalNAc(b1-3)]Gal
# Outline: as §1
# Gal(a1-3)Gal(b1-3)GlcNAc = target: Gal(a1-3)Gal(b1-3)GlcNAc
# Outline: as §1
# [8] = target: Gal(a1-3)Gal(b1-3)GlcNAc(b1-3)GalNAc
# Outline: as §1
# [9] = target: Gal(a1-3)Gal(b1-4)GlcNAc(b1-3)GalNAc
# Outline: as §1
# [10] = target: Gal(a1-4)Gal(b1-4)GlcNAc(b1-3)Gal(b1-4)Glc
# Outline: as §1
# [11] = target: Gal(b1-3)GlcNAc(a1-3)Gal(b1-4)GlcNAc
# Outline: as §1
# [12] = target: Gal(b1-3)GlcNAc(b1-2)Man(a1-3)[Gal(b1-3)GlcNAc(b1-2)Man(a1-6)]Man(b1-4)GlcNAc(b1-4)GlcNAc
# Outline: as §1
# [13] = target: Gal(b1-3)GlcNAc(b1-2)Man(a1-3)[Gal(b1-3)GlcNAc(b1-2)Man(a1-6)]Man(b1-4)GlcNAc(b1-4)[Fuc(a1-6)]GlcNAc
# Outline: as §1
# [14] = target: Gal(b1-3)GlcNAc(b1-2)Man(a1-3)[GlcNAc(b1-4)][Gal(b1-3)GlcNAc(b1-2)Man(a1-6)]Man(b1-4)GlcNAc(b1-4)GlcNAc
# Outline: as §1
# [15] = target: Gal(b1-3)GlcNAc(b1-2)[Gal(b1-3)GlcNAc(b1-6)]Man(a1-6)[Gal(b1-3)GlcNAc(b1-2)Man(a1-3)]Man(b1-4)GlcNAc(b1-4)GlcNAc
# Outline: as §1
# [16] = target: Gal(b1-3)GlcNAc(b1-6)[Gal(b1-3)]GalNAc
# Outline: as §1
# [17] = target: Gal(b1-4)GlcNAc(b1-2)[Gal(b1-4)GlcNAc(b1-4)]Man(a1-3)[Gal(b1-4)GlcNAc(b1-2)Man(a1-6)]Man(b1-4)GlcNAc(b1-4)GlcNAc
# Outline: as §1
# [18] = target: Gal(b1-4)GlcNAc(b1-2)[Gal(b1-4)GlcNAc(b1-6)]Man(a1-6)[GlcNAc(b1-4)][Gal(b1-4)GlcNAc(b1-2)Man(a1-3)]Man(b1-4)GlcNAc(b1-4)GlcNAc
# Outline: as §1
# [19] = target: Gal(b1-4)GlcNAc(b1-3)Gal(b1-4)GlcNAc
# Outline: as §1
# [20] = target: Gal(b1-4)GlcNAc(b1-3)Gal(b1-4)GlcNAc(b1-2)Man(a1-3)[Gal(b1-4)GlcNAc(b1-3)Gal(b1-4)GlcNAc(b1-2)Man(a1-6)]Man(b1-4)GlcNAc(b1-4)GlcNAc
# Outline: as §1
# [21] = target: Gal(b1-4)GlcNAc(b1-3)Gal(b1-4)GlcNAc(b1-2)[Gal(b1-4)GlcNAc(b1-3)Gal(b1-4)GlcNAc(b1-6)]Man(a1-6)[Gal(b1-4)GlcNAc(b1-3)Gal(b1-4)GlcNAc(b1-2)Man(a1-3)]Man(b1-4)GlcNAc(b1-4)GlcNAc
# Outline: as §1
# [22] = target: Gal(b1-4)GlcNAc(b1-3)Gal(b1-4)GlcNAc(b1-3)Gal(b1-4)GlcNAc(b1-2)Man(a1-3)[Gal(b1-4)GlcNAc(b1-3)Gal(b1-4)GlcNAc(b1-3)Gal(b1-4)GlcNAc(b1-2)Man(a1-6)]Man(b1-4)GlcNAc(b1-4)[Fuc(a1-6)]GlcNAc
# Outline: as §1
# [23] = target: Gal3S(b1-3)[Fuc(a1-4)]GlcNAc
# Outline: as §1
# Gal3S(b1-4)Glc = target: Gal3S(b1-4)Glc
# Outline: as §1
# GalNAc(b1-4)GlcNAc6S = target: GalNAc(b1-4)GlcNAc6S
# Outline: as §1
# [24] = target: GlcA3S(b1-3)Gal(b1-4)GlcNAc(b1-3)Gal(b1-4)Glc
# Outline: as §1
# [25] = target: GlcNAc(a1-4)Gal(b1-4)GlcNAc(b1-3)Gal(b1-4)GlcNAc(b1-3)Gal(b1-4)GlcNAc
# Outline: as §1
# [26] = target: GlcNAc(b1-3)Gal(b1-3)GalNAc
# Outline: as §1
# [27] = target: GlcNAc(b1-3)Gal(b1-4)GlcNAc(b1-3)Gal(b1-4)GlcNAc(b1-2)Man(a1-3)[GlcNAc(b1-3)Gal(b1-4)GlcNAc(b1-3)Gal(b1-4)GlcNAc(b1-2)Man(a1-6)]Man(b1-4)GlcNAc(b1-4)GlcNAc
# Outline: as §1
# [28] = target: GlcNAc(b1-3)Gal(b1-4)GlcNAc(b1-3)Gal(b1-4)GlcNAc(b1-3)Gal(b1-4)GlcNAc(b1-2)Man(a1-3)[GlcNAc(b1-3)Gal(b1-4)GlcNAc(b1-3)Gal(b1-4)GlcNAc(b1-3)Gal(b1-4)GlcNAc(b1-2)Man(a1-6)]Man(b1-4)GlcNAc(b1-4)[Fuc(a1-6)]GlcNAc
# Outline: as §1
# [29] = target: GlcNAc(b1-6)Gal(b1-4)GlcNAc
# Outline: as §1
# Kdn(a2-3)Gal(b1-4)Glc = target: Kdn(a2-3)Gal(b1-4)Glc
# Outline: as §1
# [30] = target: Man(a1-2)Man(a1-3)[Man(a1-2)Man(a1-6)]Man
# Outline: as §1
# [31] = target: Man(a1-2)Man(a1-3)[Man(a1-2)Man(a1-6)]Man(a1-6)[Man(a1-2)Man(a1-2)Man(a1-3)]Man
# Outline: as §1
# [32] = target: Man(a1-2)Man(a1-6)[Man(a1-3)]Man(a1-6)[Man(a1-2)Man(a1-2)Man(a1-3)]Man(b1-4)GlcNAc(b1-4)GlcNAc
# Outline: as §1
# Man(a1-6)Man = target: Man(a1-6)Man
# Outline: as §1
# Neu5Ac(a2-3)Gal(b1-4)Glc = target: Neu5Ac(a2-3)Gal(b1-4)Glc
# Outline: as §1
# [33] = target: Neu5Ac(a2-3)Gal(b1-4)[Fuc(a1-3)]GlcNAc6S
# Outline: as §1
# [34] = target: Neu5Ac(a2-6)Gal(b1-3)GlcNAc(b1-3)[Gal(b1-4)GlcNAc(b1-6)]Gal(b1-4)Glc
# Outline: as §1
# [35] = target: Neu5Ac(a2-6)Gal(b1-4)GlcNAc(b1-3)Gal(b1-4)GlcNAc(b1-3)Gal(b1-4)GlcNAc(b1-2)Man(a1-3)[Neu5Ac(a2-6)Gal(b1-4)GlcNAc(b1-3)Gal(b1-4)GlcNAc(b1-3)Gal(b1-4)GlcNAc(b1-2)Man(a1-6)]GalNAc
# Outline: as §1
# [36] = target: Neu5Ac(a2-8)Neu5Ac(a2-3)Gal(b1-4)Glc
# Outline: as §1
# [37] = target: Neu5Ac(a2-8)Neu5Gc(a2-3)Gal(b1-4)GlcNAc
# Outline: as §1
# [38] = target: Neu5Ac9Ac(a2-3)Gal(b1-4)GlcNAc
# Outline: as §1
# [39] = target: Neu5Gc(a2-3)Gal(b1-4)GlcNAc
# Outline: as §1
binder,measurement,setting,value
B1,glycan array binding signal (z-score),Fuc(a1-2)Gal,-0.051
same,glycan array binding signal (z-score),[1],0.182
same,glycan array binding signal (z-score),[2],-0.271
same,glycan array binding signal (z-score),[3],-0.035
same,glycan array binding signal (z-score),Fuc(a1-2)Gal6S(b1-4)Glc,-0.028
same,glycan array binding signal (z-score),[4],2.04
same,glycan array binding signal (z-score),[5],-0.349
same,glycan array binding signal (z-score),[6],-0.146
same,glycan array binding signal (z-score),[7],-0.405
same,glycan array binding signal (z-score),Gal(a1-3)Gal(b1-3)GlcNAc,9.57
same,glycan array binding signal (z-score),[8],0.207
same,glycan array binding signal (z-score),[9],-0.182
same,glycan array binding signal (z-score),[10],-0.274
same,glycan array binding signal (z-score),[11],-0.16
same,glycan array binding signal (z-score),[12],3.24
same,glycan array binding signal (z-score),[13],1.03
same,glycan array binding signal (z-score),[14],3.72
same,glycan array binding signal (z-score),[15],2.51
same,glycan array binding signal (z-score),[16],-0.205
same,glycan array binding signal (z-score),[17],-0.324
same,glycan array binding signal (z-score),[18],-0.363
same,glycan array binding signal (z-score),[19],-0.346
same,glycan array binding signal (z-score),[20],3.44
same,glycan array binding signal (z-score),[21],2.69
same,glycan array binding signal (z-score),[22],0.042
same,glycan array binding signal (z-score),[23],-0.237
same,glycan array binding signal (z-score),Gal3S(b1-4)Glc,2.57
same,glycan array binding signal (z-score),GalNAc(b1-4)GlcNAc6S,-0.204
same,glycan array binding signal (z-score),[24],-0.157
same,glycan array binding signal (z-score),[25],-0.231
same,glycan array binding signal (z-score),[26],-0.271
same,glycan array binding signal (z-score),[27],2.7
same,glycan array binding signal (z-score),[28],0.086
same,glycan array binding signal (z-score),[29],-0.32
same,glycan array binding signal (z-score),Kdn(a2-3)Gal(b1-4)Glc,-0.287
same,glycan array binding signal (z-score),[30],-0.589
same,glycan array binding signal (z-score),[31],-0.638
same,glycan array binding signal (z-score),[32],-0.201
same,glycan array binding signal (z-score),Man(a1-6)Man,7.42
same,glycan array binding signal (z-score),Neu5Ac(a2-3)Gal(b1-4)Glc,0.009
same,glycan array binding signal (z-score),[33],-0.438
same,glycan array binding signal (z-score),[34],-0.236
same,glycan array binding signal (z-score),[35],2.19
same,glycan array binding signal (z-score),[36],0.02
same,glycan array binding signal (z-score),[37],-0.539
same,glycan array binding signal (z-score),[38],-0.425
same,glycan array binding signal (z-score),[39],-0.219
